Screening results deposited in PubChem BioAssay by several laboratories.
SENP7 inh = SENP7 protease inhibitors, primary screen, biochemical, luminescence, uHTS; recombinant SENP7, Z-RLRGG-aminoluciferin luminescence, 40 min; inhibition, % at 5 µM; 330,000 compounds, 1.5% hits;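 active = inhibition above about 50% at the single test dose, limit read from the data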;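 also: plate controls were DMSO with enzyme for no effect and no enzyme buffer wells for full effect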
Target sequence (Q9BQF6 706-1050 limits assumed): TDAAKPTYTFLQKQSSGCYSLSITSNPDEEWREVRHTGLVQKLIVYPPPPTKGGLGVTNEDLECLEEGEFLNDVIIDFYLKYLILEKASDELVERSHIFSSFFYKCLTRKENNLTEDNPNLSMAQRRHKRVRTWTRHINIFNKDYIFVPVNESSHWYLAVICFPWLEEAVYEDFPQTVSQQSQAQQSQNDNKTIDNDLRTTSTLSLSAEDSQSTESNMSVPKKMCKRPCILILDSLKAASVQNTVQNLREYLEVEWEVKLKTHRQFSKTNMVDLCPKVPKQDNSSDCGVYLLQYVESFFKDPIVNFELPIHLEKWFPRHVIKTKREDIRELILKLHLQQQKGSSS
HSP90 inh = HSP90 inhibitors, primary screen, cell lysate, luminescence. inhibition, % at 5.6 µM. 290,000 compounds, 0.91% hits. AID 1789, 2009. Rabbit reticulocyte lysate, luciferase refolding luminescence, 3 h;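 active = inhibition above the screen-wide mean plus 3 SD, computed separately per campaign, cut at about 16% in these data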;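 also: 0% = DMSO wells and 100% = 60 µM geldanamycin wells; inhibitors lower the luminescence because luciferase stays unfolded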
SENP8 block-1 = SENP8 protease inhibitors, primary screen, biochemical, luminescence. 330,000 compounds, 1.2% hits. purified SENP8, Z-RLRGG-aminoluciferin cleavage. inhibition, % at 10 µM. Sentrin-specific protease 8 (Homo sapiens), Q96LD8. AID 2540, 2010; in the data active = inhibition above about 50%
Target sequence (Q96LD8 whole entry, looked up): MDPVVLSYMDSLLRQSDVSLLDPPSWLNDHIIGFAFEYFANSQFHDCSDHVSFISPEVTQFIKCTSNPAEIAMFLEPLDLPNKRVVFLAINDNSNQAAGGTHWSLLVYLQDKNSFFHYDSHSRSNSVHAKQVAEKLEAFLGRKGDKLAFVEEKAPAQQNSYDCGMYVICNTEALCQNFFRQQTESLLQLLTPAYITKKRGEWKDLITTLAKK
SENP6 block = SENP6 protease inhibitors, primary screen, biochemical, luminescence, uHTS; Sentrin-specific protease 6 (Homo sapiens), Q9GZR1; Recombinant SENP6 catalytic domain, aminoluciferin luminescence; inhibition, % at 10 µM; 330,000 compounds, 1.8% hits;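 active = inhibition above about 50% at the single tested dose, limit read from the data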;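 also: plate controls were DMSO wells with enzyme for no effect and DMSO wells lacking enzyme for full effect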
SENP8 block-2 = human SENP8 protease inhibitors, primary screen, biochemical, fluorescence, Nedd8 protein substrate, uHTS; 360,000 compounds, 0.64% hits; AID 602440, 2012; Sentrin-specific protease 8 (Homo sapiens), Q96LD8; recombinant SENP8; inhibition, % at 20 µM; in the data active = inhibition mostly above about 40%, no sharp cut-off; inactive = mostly below about 27%
SENP8 conf = SENP8 protease inhibitors, retest, confirmation, biochemical, luminescence, single concentration; shares compounds with SENP7 inh; Recombinant SENP8, Z-RLRGG-aminoluciferin luminescence, 60 min; inhibition, % at 12.5 µM; 6,200 compounds, 40% hits; AID 488912, 2010;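 active = mean inhibition across replicates above about 50%, limit read from the data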
SENP6 confirm = SENP6 protease inhibitors, confirmation, biochemical, luminescence, single concentration | shares compounds with SENP7 inh | 6,200 compounds, 58% hits | recombinant SENP6, Z-RLRGG-aminoluciferin luminescence | inhibition, % at 12.5 µM
SENP7 confirm = SENP7 protease inhibitors, retest, confirmation, biochemical, luminescence, single concentration; recombinant SENP7, Z-RLRGG-aminoluciferin luminescence, 40 min; 6,200 compounds, 69% hits; inhibition, % at 12.5 µM; AID 488917, 2010; shares compounds with SENP7 inh
Casp3 select = caspase-3 protease inhibitors, confirmation, selectivity assay for SENP inhibitor project, biochemical, single concentration; shares compounds with SENP7 inh; purified caspase-3, Z-DEVD-aminoluciferin luminescence, 60 min; inhibition, % at 12.5 µM; 6,200 compounds, 60% hits;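 active = mean inhibition above about 50%, limit read from the data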;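 also: plate controls were enzyme with DMSO for no effect and wells without caspase-3 for full effect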
Luc interf = counter-screen for SENP inhibitors: luminescence interference; shares compounds with SENP7 inh; Pre-incubated SENP8/Z-RLRGG-aminoluciferin, luciferase luminescence interference; inhibition, % at 12.5 µM; 6,200 compounds, 39% hits;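 active = mean inhibition above about 50% when retested at one dose, limit read from the data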;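 also: plate controls were DMSO wells with completed reaction for no effect and substrate without enzyme for full effect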
The depositor's hits bear a star; · = no result given. Compounds with a hit are over-represented: about 2.7% of the library has one in this group of screens.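 The calls were made as follows, unless noted: active = mean inhibition above about 50% in the one-dose retest (limit read from the data); inactive = the rest.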

SMILES	SENP7 inh	HSP90 inh	SENP8 block-1	SENP6 block	SENP8 block-2	SENP8 conf	SENP6 confirm	SENP7 confirm	Casp3 select	Luc interf
O=C(OCc1cn([C@@H]2CN(C(=O)C3CCCCC3)[C@@H](c3ccc(Cl)cc3)C[C@H]2O)nn1)c1ccccc1	·	·	·	·	-2	·	·	·	·	·
CN=c1scc(-c2ccco2)n1/N=C/c1ccc(O)c(O)c1	8	17*	56*	68*	-16	59*	63*	86*	45	62*
CC(C)(C)c1ccc2cc(F)cc(F)c2n1	·	·	·	·	5	·	·	·	·	·
COc1ccc(/C(N)=N/OC(=O)C2CCCCC2)cc1	68*	-1	26	27	-11	-17	10	61*	17	18
COCC(C)NC(=O)c1noc2c1CCc1cc(OC)ccc1-2 (configuration not stated)	52*	3	12	53*	2	36	14	74*	73*	60*
COC(=O)c1ccc(COc2ccc3c4c(c(=O)oc3c2)CCC4)o1	58*	13	70*	77*	-126	14	17	3	1	-5
COc1ccccc1/C=C/C(=O)Nc1cccnc1	6	5	9	23	-16	·	·	·	·	·
N#Cc1c(NC(=O)c2ccc(Br)o2)n(-c2ccccc2)c2nc3ccccc3nc12	77*	15	93*	14	-429	33	90*	82*	3	7
COC(=O)c1ccc(COc2ccccc2/C=C/C(=O)c2ccc(OCC(=O)O)cc2)cc1	5	2	31	55*	17	16	10	30	27	49
O=C(O)Cc1ccc2sc(-c3ccccc3)nc2c1	91*	0	93*	99*	-2	96*	97*	101*	97*	96*
COc1ccc(NC(=O)c2nc3ccccc3s2)cc1	97*	13	95*	95*	9	4	98*	102*	94*	75*
CCOC(=O)c1ccc2nc(NC(=O)c3cccs3)sc2c1	96*	1	92*	56*	-446	-23	50	86*	51*	14
CN(CCCNC(=O)CSc1cc(=O)n(C)c2cc(Cl)ccc12)Cc1ccccc1	75*	-3	3	8	-19	-14	-11	-14	2	-7
Cc1cccc(/C=N\N=C\c2cccc(C)c2)c1	51*	-5	17	63*	23	19	54*	81*	38	36
Cc1[nH]n(-c2cccc(Cl)c2)c(=O)c1C=NCc1ccco1	23	1	23	52*	13	-6	-8	16	8	17
N#Cc1ccccc1COC(=O)c1ccc2c(c1)OCCO2	28	·	31	61*	5	59*	52*	78*	43	37
CCC(NS(=O)(=O)c1ccc(C)cc1)C(=O)N1CCOCCOCCOCC1 (configuration not stated)	6	2	-5	-9	17	·	·	·	·	·
O=C(CNC(=O)c1ccco1)OCC(=O)c1ccccc1Cl	-4	3	-11	8	4	·	·	·	·	·
COc1cc(OC)cc(C(=O)Nc2nc3ccccc3[nH]2)c1	-7	-4	3	24	-46	·	·	·	·	·
Cc1ccc2ncccc2c1	-4	·	-12	-21	6	·	·	·	·	·
CCOc1ccc(OCCSc2nc3ccccc3[nH]2)cc1	3	2	-6	-41	10	·	·	·	·	·
COc1cc(OC)cc(C(=O)O/N=C(\N)c2cccc(C)c2)c1	12	-1	-8	-3	7	·	·	·	·	·
NC(CC(=O)OC1CCCCC1)C(=O)OC1CCCCC1 (configuration not stated)	5	-5	2	77*	12	-5	-8	-8	-4	-4
CC(=O)c1c(C)oc2c1cc(O)c1ccccc12	6	1	0	-18	7	·	·	·	·	·
Cc1ccc(C(C(=O)NCc2ccccc2)N(C(=O)c2ccccn2)c2ccccc2)o1 (configuration not stated)	0	-5	-11	-32	13	·	·	·	·	·
SMILES	SENP7 inh	HSP90 inh	SENP8 block-1	SENP6 block	SENP8 block-2	SENP8 conf	SENP6 confirm	SENP7 confirm	Casp3 select	Luc interf
Clc1ccc(C2=NN=C3COc4ccccc4N3C2)cc1	8	10	-5	20	-22	·	·	·	·	·
Clc1ccc(-c2cc(-c3ccccc3)on2)cc1	58*	·	-4	11	10	13	9	-2	9	1
Cc1ccccc1C(=O)/C(C#N)=N/Nc1c(C)n(C)n(-c2ccccc2)c1=O	·	-6	·	·	24	·	·	·	·	·
c1ccc(-c2csc(Nc3ccc4c(c3)OCCO4)n2)cc1	91*	13	91*	95*	-131	95*	95*	101*	74*	84*
Oc1ccccc1C=NN=C1c2ccccc2-c2ccccc21	·	·	·	·	22	·	·	·	·	·
COc1ccc(/C=C2/SC(=O)NC2=O)cc1	62*	3	71*	86*	6	81*	76*	89*	74*	84*
CCc1c(C)c2c(C)nn(-c3ccccc3)c2oc1=O	3	1	-9	-10	5	·	·	·	·	·
O=c1oc2ccccc2cc1-c1cn2cccnc2n1	47	1	36	58*	-349	46	47	82*	82*	31
Cc1ccc(/C([O-])=C(/C(=S)Nc2ccc(SC(F)F)cc2)[n+]2ccccc2)cc1[N+](=O)[O-]	-7	4	-9	-11	1	·	·	·	·	·
Cc1ccc(CN2CCN(Cc3cnn(-c4ccc(Cl)cc4)c3)CC2CCO)o1 (configuration not stated)	-2	4	-11	-12	4	·	·	·	·	·
O=C(Nc1ccc(F)cc1)N1CCN2C(=O)c3ccccc3C12c1ccccc1 (configuration not stated)	0	1	-3	-13	18	·	·	·	·	·
